Compound activity: PubChem, several laboratories
Most compounds without a hit are left out; they make up all but 4.3% or so of the library.
FGF22 binding = shifts melting point of recombinant human FGF22; Q9HCT0; recombinant FGF22 thermal shift, SYPRO orange fluorescence; percent of sucrose octasulfate shift, DMSO zero; activity (Tm shift, normalised), % at 9.99 µM; 1.5% of 340,000 active; AID 651658;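 active means mean Tm shift, scaled 0 neutral to 100 positive control, at about 1.3% or above, every replicate too, limit read from the data; inconclusive means no clear call, values can overlap the other calls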
esBAF inh = inhibitors of esBAF chromatin remodeling in mouse ES cells; Bmi1-luciferase knock-in reporter, 24 h; 100% = twice the neutral-well signal; reporter increase, % at 12.5 µM; 2% of 350,000 active; in the data active means activation above about 40%; inconclusive means no clear call, values can overlap the other calls;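 further: 0% = median of the plate's neutral control wells and 100% = double that signal; a rise in the Bmi1 reporter signal indicates esBAF inhibition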
SMARCA2 activ = SMARCA2 function activation, primary screen. MG213 cells, MMTV-luciferase reporter, dexamethasone, overnight. activation, % at 9.1 µM. 1% of 370,000 active. AID 652017; in the data active means activation above about 7.8%;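 further: 0% = vehicle wells and 100% = reference activator wells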
MITF act = MITF TRPM1 promoter activation in melanoma cells; SK-MEL-5 TRPM1-promoter luciferase, 24 h; % of positive control, neutral wells = 0; activation, % at 12.5 µM; 0.75% of 300,000 active; AID 588334;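 active means mean activation of at least 80% with every replicate also reaching 80%; inconclusive means mean reaches 80% but some replicate falls short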;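 further: 0% = neutral control wells and 100% = parthenolide positive control wells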
MLL AF4-AF9 inh = MLL-AF4/AF9 protein interaction inhibition | AlphaScreen, biotin-AF4 peptide binding to FLAG-AF9 | inhibition, % at 10 µM | 0.47% of 350,000 active;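 active means every replicate reaching a set inhibition limit, whatever the replicate mean, cut at about 25% in these data; inconclusive means mean inhibition reaches that limit but some replicates miss it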;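 further: 0% = plate neutral control median and 100% = total signal loss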
Target sequence (P42568 whole entry, looked up): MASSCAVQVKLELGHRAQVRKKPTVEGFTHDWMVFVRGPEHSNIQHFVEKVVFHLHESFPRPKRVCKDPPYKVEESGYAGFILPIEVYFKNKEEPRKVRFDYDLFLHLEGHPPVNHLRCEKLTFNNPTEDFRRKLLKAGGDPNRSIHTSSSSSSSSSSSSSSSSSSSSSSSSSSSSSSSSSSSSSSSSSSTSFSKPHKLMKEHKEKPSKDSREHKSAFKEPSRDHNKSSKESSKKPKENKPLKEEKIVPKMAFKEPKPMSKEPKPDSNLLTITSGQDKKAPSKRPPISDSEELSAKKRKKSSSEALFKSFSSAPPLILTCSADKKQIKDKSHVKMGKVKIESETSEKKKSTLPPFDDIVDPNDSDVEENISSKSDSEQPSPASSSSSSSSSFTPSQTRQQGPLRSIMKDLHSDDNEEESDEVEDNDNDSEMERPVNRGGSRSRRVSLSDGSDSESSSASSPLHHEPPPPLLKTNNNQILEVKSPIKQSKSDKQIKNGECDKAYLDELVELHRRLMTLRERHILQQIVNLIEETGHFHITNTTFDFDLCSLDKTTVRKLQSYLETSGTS
Wnt bcat act = Wnt/beta-catenin pathway activation; activation, % at 9.35 µM; 1.2% of 300,000 active; AID 743398; Wnt/beta-catenin reporter cell assay, activator, plate reader; in the data active means activation above about 30%, passing the limit was not always enough; inconclusive means no clear call, values can overlap the other calls;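 further: 0% = neutral control wells and 100% = positive control wells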
Active calls of the source: *; u = inconclusive; x = no result shown.

SMILES	FGF22 binding	esBAF inh	SMARCA2 activ	MITF act	MLL AF4-AF9 inh	Wnt bcat act
Cc1nc(SCc2nc3ccccc3[nH]2)c2oc3cc([N+](=O)[O-])ccc3c2n1	0	49*	1	-23	x	-1
C/C=C/c1ccc([C@@H]2[C@@H](CO)N(C(=O)CC)C23CN(S(C)(=O)=O)C3)cc1	0	x	x	x	-1	x
COc1cc2ccccc2cc1C(=O)Nc1ccc(O)cc1	0	u	-1	x	0	53*
COC(=O)c1ccc(-c2noc(CN(C)CCC3CCCCO3)n2)cc1 (stereo unspecified)	43*	x	0	-5	-2	0
Oc1ccc(-c2csc(-c3ccccc3)n2)cc1O	0	60*	-2	6	19	7
O=C(Nc1cccc(Cl)c1)c1ccc(OC(=S)N2CCOCC2)cc1	1	x	0	49	-4	6
O=C(OCC(=O)c1cccc2ccccc12)c1ccc(CO)cc1	0	x	7	137*	-1	9
CC(=O)c1ccc(NC(=O)CN(c2c(C)cccc2C)S(C)(=O)=O)cc1	0	56*	5	32	1	4
O=C(C[C@@H]1C=C[C@H](NS(=O)(=O)c2ccc(F)cc2)[C@@H](CO)O1)NCc1ccc(Cl)c(Cl)c1	0	12	x	x	-1	x
Nc1nc2ccc(Oc3ccccc3)cc2s1	x	x	4	77	x	x
CCCNC(=O)c1cc(-c2ccc3c(c2)OCO3)on1	0	-10	1	53	-5	33*
O=C(NCc1ccccn1)c1cccc([N+](=O)[O-])c1	1	-19	2	-6	2	-1
Cc1ccc(Nc2nc(-c3ccncc3)cs2)cc1	0	x	2	88*	-1	43*
O=C(OCC(=O)N1CCC(Cc2ccccc2)CC1)c1ccccc1O	43*	x	0	90*	5	-3
Cc1noc(C)c1NC(=O)Nc1cccc2c1O[C@H](CN(C)CC1CCCCC1)[C@H](C)CN([C@H](C)CO)C2=O	0	-4	x	x	-7	x
Cc1cccc(OCC(=O)O/N=C(\N)c2ccc(Cl)cc2)c1	x	1	x	10	x	x
COc1ccc(CN(C)C[C@H]2Oc3c(NS(=O)(=O)c4cccs4)cccc3C(=O)N([C@@H](C)CO)C[C@H]2C)cc1	0	-2	x	x	2	x
COC(=O)c1c(-c2ccc(Br)cc2)noc1N	x	56*	0	x	x	4
CC(=O)N1N=C(c2ccc(Cl)cc2)CC1c1ccc([N+](=O)[O-])cc1 (stereo unspecified)	0	1	0	x	-2	0
COc1ccccc1CN1CC(C(=O)NCc2c(F)ccc(C)c2F)CCC1=O (stereo unspecified)	0	51*	0	80	0	14
CCN(CC)c1ccc(/C=N/N2CCOCC2)cc1	x	x	7	54	x	19
CC(C)(C)c1ccc(/C=C/C(=O)Nc2nncs2)cc1	0	26	0	89*	-2	26
O=S(=O)(c1ccc(OCC2CO2)cc1)c1ccc(OCC2CO2)cc1 (stereo unspecified)	43*	x	-2	-26	-2	5
O=C(Nc1cccc(Cl)c1)N[C@H]1CC[C@@H](CCNC(=O)C2CC2)O[C@H]1CO	0	1	x	x	1	x
O=C(CCNC(=O)c1ccc([N+](=O)[O-])cc1)NCCC1=CCCCC1	0	-9	-1	-8	-4	5
SMILES	FGF22 binding	esBAF inh	SMARCA2 activ	MITF act	MLL AF4-AF9 inh	Wnt bcat act
O=C(C=CC(=O)OC1CCCCC1)OC1CCCCC1	0	3	-3	8	-3	-1
C[C@H](CO)N1C[C@H](C)[C@@H](CN(C)C(=O)CC2CC2)Oc2cc(-c3ccncc3)ccc2S1(=O)=O	1	0	x	x	0	x
O=C(NCCc1ccccc1)C1=COCCO1	0	48*	5	63	-39	28
Cc1ccccc1OCc1csc(N)n1	43*	x	-6	12	-7	0
O=C(Cc1ccc(Br)cc1)c1ccc(O)cc1O	x	60*	4	39	-1	u
Cc1ccc(-c2noc(C3CCCN(C(=O)c4ccccc4Br)C3)n2)cc1 (stereo unspecified)	0	51*	-3	10	0	3
Cc1cccc(C(=O)Nc2sc3c(c2C(=O)O)CCCC3)c1	0	72*	0	-7	-7	9
COC(=O)C1C(=O)c2c([nH]c(C(=O)OCC3CCCO3)c2C)CC1C (stereo unspecified)	0	55*	2	u	-5	17
COc1cccc(CN2CCC3(CC2)CN(C(=O)Nc2ccc(F)cc2)[C@H](CO)c2c3c3ccc(OC)cc3n2C)c1	0	x	x	x	36*	x
COc1cc(CNc2nc3c(C)cc(C)cc3s2)ccc1O	0	3	0	-1	4	-3
O=C(O)c1cc([N+](=O)[O-])ccc1Nc1ccccc1	1	x	-3	5	28*	0
C1CCN(C2CCN(c3nc4nonc4nc3N3CCSCC3)CC2)C1	43*	x	-1	-13	0	-5
Cc1nc2ccc(NC(=O)c3ccccc3)cc2s1	1	x	4	59	-1	u
C[C@@H]1CN([C@H](C)CO)C(=O)c2cc(NC(=O)c3ccccc3)ccc2O[C@@H](C)CCCCO[C@@H]1CN(C)C(=O)C1CCCCC1	0	-1	x	x	0	x
Cc1ccc(S(=O)(=O)NCC[C@H]2CC[C@H](NC(=O)c3cccc(F)c3)[C@@H](CO)O2)cc1	0	1	x	x	-2	x
C[C@H]1CN([C@@H](C)CO)C(=O)Cc2cc(NS(=O)(=O)c3ccc(Cl)cc3)ccc2O[C@@H]1CN(C)Cc1ccc(C(F)(F)F)cc1	0	-2	x	x	0	x
Cc1ccsc1C(=O)NCCc1nnc2ccccn12	0	56*	7.8*	38	-8	19
O=C(NC1CCCC1)N1CC(=O)N2[C@H](CO)[C@@H](c3ccc(/C=C/c4ccccc4)cc3)[C@@H]2C1	x	x	x	x	8	x
Cc1ccccc1C(=O)N1CCC(C(=O)OCC(=O)Nc2cccc([N+](=O)[O-])c2C)CC1	0	4	0	2	4	-1
Nc1nc(-c2ccc(Cl)cc2)nnc1-c1ccc(Br)cc1	44*	52*	4	77	-1	51*
CCOc1ccc(NCc2cc3cc(OC)ccc3[nH]c2=O)cc1	0	x	-3	-7	8	6
CN1c2ccc(Br)cc2[C@@H]2[C@@H](CCN2C(=O)c2ccc(F)cc2)[C@H]1CO	0	0	x	x	-2	x
Cc1cc(/C=C(\C#N)c2nc3ccccc3[nH]2)c(C)n1C	x	x	-1	63	x	84*
CCOC(=O)N/N=C\C=C\c1ccco1	0	x	0	-1	-2	1
